According to the supplement of paper PMC12282887:
± gives the standard deviation of the averaged measurements.

Legend:
Assay in all cases: promoter activity interaction Z-score (Lux/OD deviation from empty-vector control); higher = stronger promoter induction by the compound
[1] = tested on: E. coli BW25113 acrABp lux reporter
Method in brief: (§1)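 Reporter strains of E. coli BW25113 grew at 37°C in 40 µl LB Lennox in 384-well plates. Readings of OD600 and luminescence were taken every 30 min over 12 h, integrated over 0–8 h (wild type) or 1–9 h (deletion strains), and wells below 10% of the median growth value were excluded. Scores are Z-transformed residuals of growth-normalised luminescence from a fit against a control.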

[2] = tested on: E. coli BW25113 marRABp lux reporter
Method in brief: as §1

[3] = tested on: E. coli BW25113 micFp lux reporter
Method in brief: as §1

[4] = tested on: E. coli BW25113 ompFp lux reporter
Method in brief: as §1

[5] = tested on: E. coli BW25113 robp lux reporter
Method in brief: as §1

[6] = tested on: E. coli BW25113 soxSp lux reporter
Method in brief: as §1

[7] = tested on: E. coli BW25113 tolCp lux reporter
Method in brief: as §1

[8] = 0.11 µg/ml, genetic background: wild type
[9] = 0.11 µg/ml, genetic background: ΔmarA
[10] = 0.11 µg/ml, genetic background: Δrob
[11] = 0.11 µg/ml, genetic background: ΔsoxS
[12] = 0.23 µg/ml, genetic background: wild type
[13] = 0.23 µg/ml, genetic background: ΔmarA
[14] = 0.23 µg/ml, genetic background: Δrob
[15] = 0.23 µg/ml, genetic background: ΔsoxS
[16] = 0.46 µg/ml, genetic background: wild type
[17] = 0.46 µg/ml, genetic background: ΔmarA
[18] = 0.46 µg/ml, genetic background: Δrob
[19] = 0.46 µg/ml, genetic background: ΔsoxS

In the case of N[C@@H](C(=O)N[C@@H]1C(=O)N2C(C(=O)O)=C(Cl)CS[C@H]12)c1ccccc1 [Cefaclor], the “promoter activity interaction Z-score” value [1, 8] is reported as -0.0672 ± 0.0046, the “promoter activity interaction Z-score” value [1, 9] is reported as 0.0667 ± 0.63 and the “promoter activity interaction Z-score” value [1, 10] is reported as -0.0825 ± 0.022. For the same molecule, the “promoter activity interaction Z-score” value [1, 11] was 0.202 ± 0.33, the “promoter activity interaction Z-score” value [1, 12] was 0.0822 ± 0.27 and the “promoter activity interaction Z-score” value [1, 13] was -0.226 ± 0.26. For the same molecule, the “promoter activity interaction Z-score” value [1, 14] was -0.0254 ± 0.2, the “promoter activity interaction Z-score” value [1, 15] was 0.108 ± 0.18 and the “promoter activity interaction Z-score” value [1, 16] was -0.327 ± 0.23. For the same molecule, the “promoter activity interaction Z-score” value [1, 17] was 0.267 ± 0.91, the “promoter activity interaction Z-score” value [1, 18] was 0.0322 ± 0.2 and the “promoter activity interaction Z-score” value [1, 19] was 0.0468 ± 0.32. The “promoter activity interaction Z-score” value [2, 8] was -0.22 ± 0.046, the “promoter activity interaction Z-score” value [2, 9] was -0.342 ± 0.017 and the “promoter activity interaction Z-score” value [2, 10] was 0.00564 ± 0.3. The “promoter activity interaction Z-score” value [2, 11] was 0.0816 ± 0.011, the “promoter activity interaction Z-score” value [2, 12] was 0.101 ± 0.062 and the “promoter activity interaction Z-score” value [2, 13] was -0.215 ± 0.016. The “promoter activity interaction Z-score” value [2, 14] was -0.0669 ± 0.059, the “promoter activity interaction Z-score” value [2, 15] was -0.244 ± 0.22 and the “promoter activity interaction Z-score” value [2, 16] was -0.245 ± 0.15. For the same molecule, the “promoter activity interaction Z-score” value [2, 17] was 0.298 ± 0.42, the “promoter activity interaction Z-score” value [2, 18] was 0.0148 ± 0.0067 and the “promoter activity interaction Z-score” value [2, 19] was -0.145 ± 0.23. For the same molecule, the “promoter activity interaction Z-score” value [3, 8] was -0.186 ± 0.14, the “promoter activity interaction Z-score” value [3, 9] was -0.0579 ± 0.053 and the “promoter activity interaction Z-score” value [3, 10] was -0.0069 ± 0.16. The “promoter activity interaction Z-score” value [3, 11] was -0.168 ± 0.014, the “promoter activity interaction Z-score” value [3, 12] was 0.286 ± 0.18 and the “promoter activity interaction Z-score” value [3, 13] was 0.0237 ± 0.12. The “promoter activity interaction Z-score” value [3, 14] was -0.137 ± 0.035, the “promoter activity interaction Z-score” value [3, 15] was -0.23 ± 0.11 and the “promoter activity interaction Z-score” value [3, 16] was -0.0523 ± 0.022. The “promoter activity interaction Z-score” value [3, 17] was -0.0548 ± 0.1, the “promoter activity interaction Z-score” value [3, 18] was 0.072 ± 0.35 and the “promoter activity interaction Z-score” value [3, 19] was 0.0997 ± 0.0034. For the same molecule, the “promoter activity interaction Z-score” value [4, 8] was -0.0486 ± 0.033, the “promoter activity interaction Z-score” value [4, 9] was 0.00202 ± 0.074 and the “promoter activity interaction Z-score” value [4, 10] was -0.037 ± 0.097. For the same molecule, the “promoter activity interaction Z-score” value [4, 11] was 0.00353 ± 0.4, the “promoter activity interaction Z-score” value [4, 12] was 0.205 ± 0.32 and the “promoter activity interaction Z-score” value [4, 13] was -0.158 ± 0.14. For the same molecule, the “promoter activity interaction Z-score” value [4, 14] was 0.0924 ± 0.14, the “promoter activity interaction Z-score” value [4, 15] was -0.0604 ± 0.083 and the “promoter activity interaction Z-score” value [4, 16] was -0.3379 ± 0.00077. For the same molecule, the “promoter activity interaction Z-score” value [4, 17] was 0.243 ± 0.29, the “promoter activity interaction Z-score” value [4, 18] was 0.261 ± 0.15 and the “promoter activity interaction Z-score” value [4, 19] was 0.0432 ± 0.23. For the same molecule, the “promoter activity interaction Z-score” value [5, 8] was 0.143 ± 0.35, the “promoter activity interaction Z-score” value [5, 9] was -0.548 ± 0.49 and the “promoter activity interaction Z-score” value [5, 10] was -0.0741 ± 0.49. The “promoter activity interaction Z-score” value [5, 11] was -0.204 ± 0.27, the “promoter activity interaction Z-score” value [5, 12] was 0.403 ± 0.76 and the “promoter activity interaction Z-score” value [5, 13] was -0.533 ± 0.12. For the same molecule, the “promoter activity interaction Z-score” value [5, 14] was -0.17 ± 0.038, the “promoter activity interaction Z-score” value [5, 15] was 0.0114 ± 0.73 and the “promoter activity interaction Z-score” value [5, 16] was -0.312 ± 0.44. For the same molecule, the “promoter activity interaction Z-score” value [5, 17] was -0.025 ± 0.62, the “promoter activity interaction Z-score” value [5, 18] was -0.475 ± 0.67 and the “promoter activity interaction Z-score” value [5, 19] was -0.073 ± 1.2. The “promoter activity interaction Z-score” value [6, 8] was 0.0812 ± 0.014, the “promoter activity interaction Z-score” value [6, 9] was 0.114 ± 0.011 and the “promoter activity interaction Z-score” value [6, 10] was 0.166 ± 0.057. The “promoter activity interaction Z-score” value [6, 11] was 0.145 ± 0.29, the “promoter activity interaction Z-score” value [6, 12] was 0.222 ± 0.12 and the “promoter activity interaction Z-score” value [6, 13] was 0.143 ± 0.22. For the same molecule, the “promoter activity interaction Z-score” value [6, 14] was 0.159 ± 0.22, the “promoter activity interaction Z-score” value [6, 15] was 0.00336 ± 0.19 and the “promoter activity interaction Z-score” value [6, 16] was -0.146 ± 0.12. For the same molecule, the “promoter activity interaction Z-score” value [6, 17] was -0.0654 ± 0.045, the “promoter activity interaction Z-score” value [6, 18] was 0.255 ± 0.11 and the “promoter activity interaction Z-score” value [6, 19] was -0.0397 ± 0.37. For the same molecule, the “promoter activity interaction Z-score” value [7, 8] was -0.564 ± 0.28, the “promoter activity interaction Z-score” value [7, 9] was 0.134 ± 0.67 and the “promoter activity interaction Z-score” value [7, 10] was 0.613 ± 0.26. The “promoter activity interaction Z-score” value [7, 11] was -0.636 ± 0.056, the “promoter activity interaction Z-score” value [7, 12] was 0.674 ± 0.6 and the “promoter activity interaction Z-score” value [7, 13] was -0.149 ± 1.3. The “promoter activity interaction Z-score” value [7, 14] was 0.0751 ± 0.037, the “promoter activity interaction Z-score” value [7, 15] was -0.124 ± 0.055 and the “promoter activity interaction Z-score” value [7, 16] was -0.115 ± 0.33. The “promoter activity interaction Z-score” value [7, 17] was -0.727 ± 1.3, the “promoter activity interaction Z-score” value [7, 18] was -0.374 ± 0.56 and the “promoter activity interaction Z-score” value [7, 19] was -0.124 ± 0.67.
